# Assay results reported in PubChem BioAssay (NCATS).
# Unmarked numbers belong to inactive results. Results filed as inconclusive are left out. Calls of active or inactive are those of the source. Calls follow the shape of the dose curve; as a rule, active = well fitted curve in the direction sought with a large enough effect; inconclusive = small, poorly fitted or top-dose-only effect, or another doubt; inactive = no such curve, though single readings can be large; an effect the other way counts as inactive or inconclusive.
# How the values were obtained:
# [1] = molecular target: Cytochrome P450 3A4 (Homo sapiens) (UniProt P08684); assay: qHTS Assay for Activators of Cytochrome P450 3A4 (AID 885); also: nearly all actives have a fitted effect of over 65% in size
# Procedure, shortened: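 Human CYP3A4 (20 nM) with Luciferin-PPXE at 25 uM (its KM) in 200 mM KPO4; 10 min compound preincubation, then NADPH regeneration and 60 min reaction at RT. Luciferin read by luminescence; normalized to 57 uM ketoconazole full inhibition.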
# [2] = molecular target: Cytochrome P450 3A4 (Homo sapiens) (UniProt P08684); assay: qHTS Assay for Inhibitors and Substrates of Cytochrome P450 3A4 (AID 884); also: nearly all actives have a fitted effect of over 50% in size; also: potency is read from the fitted curve at half-maximal effect; as to activity change, negative = inhibition: series mostly up to about 57 µM; % is scaled to controls: 0 for no effect and ±100 for the full control effect
# Procedure, shortened: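 20 nM human CYP3A4 with 25 uM Luciferin-PPXE (at KM) in 200 mM KPO4, preincubated 10 min with compound; NADPH regeneration started a 60 min RT reaction. Luciferin detected by luminescence, normalized to 57 uM ketoconazole as full inhibition.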
# [3] = Confirmation and Secondary Assay for Modulators of Hemoglobin Beta Chain Splicing at IVS2 654 locus (AID 910);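 also: HeLa cells stably carrying EGFP split by mutant beta-globin IVS2-654 intron; % of control where 0% means no effect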
# Procedure, shortened: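 HeLa cells stably expressing EGFP interrupted by β-globin IVS2-654 intron, seeded overnight in Opti-MEM/2% FCS, then treated 2 days at 37 °C. Restored splicing read as total peak GFP intensity per well by laser scanning cytometry (488 nm excitation, 500–520 nm emission); 500 nM antisense PNA as control.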
# [4] = Confirmation and Secondary Assay for Modulators of Hemoglobin Beta Chain Splicing at IVS2 705 locus (AID 930);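 also: HeLa cells stably expressing the EGFP-705 splicing reporter; GFP fluorescence per well restored by corrected splicing of the IVS2-705 intron in EGFP; series mostly up to about 46 µM; % of control where 0% means no effect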
# Procedure, shortened: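 HeLa EGFP-705 reporter; 500 cells/well, o/n 37C 5% CO2; cpd 2 d; 488 ex/500-520 em laser scan; total peak GFP intensity/well. Ref: 500 nM […] antisense PNA.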
# [5] = molecular target: Cytochrome P450 2C19 (Homo sapiens) (UniProt P33261); assay: qHTS Assay for Inhibitors and Substrates of Cytochrome P450 2C19 (AID 899); also: nearly all actives have a fitted effect of over 60% in size; also: potency is read from the fitted curve at half-maximal effect
# Procedure, shortened: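 Luminescent read-out of luciferin formed from Luciferin-H EGE (10uM, equal to KM). Enzyme 5nM in 50mM KPO4; compound added, 10 min at 37C, then NADPH regenerating system for 60 min at 37C. Full inhibition defined by 57uM ketoconazole.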
# [6] = molecular target: Cytochrome P450 2D6 (Homo sapiens) (UniProt P10635); assay: qHTS Assay for Inhibitors and Substrates of Cytochrome P450 2D6 (AID 891); also: nearly all actives have a fitted effect of over 60% in size; also: potency is read from the fitted curve at half-maximal effect;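 as to activity change, negative = inhibition: luciferin methyl ether substrate demethylated by CYP2D6 with NADPH regeneration; % is scaled to controls: 0 for no effect and ±100 for the full control effect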
# Procedure, shortened: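 Human CYP2D6 (5 nM) with 30 uM Luciferin-ME EGE (at Km) in 100 mM KPO4, compound preincubated 10 min, then NADPH regeneration system for 60 min at room temperature. Luciferin read by luminescence; normalized to 1.43 uM quinidine.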
# Sequence of Cytochrome P450 3A4 (Homo sapiens) (P08684 whole entry, looked up): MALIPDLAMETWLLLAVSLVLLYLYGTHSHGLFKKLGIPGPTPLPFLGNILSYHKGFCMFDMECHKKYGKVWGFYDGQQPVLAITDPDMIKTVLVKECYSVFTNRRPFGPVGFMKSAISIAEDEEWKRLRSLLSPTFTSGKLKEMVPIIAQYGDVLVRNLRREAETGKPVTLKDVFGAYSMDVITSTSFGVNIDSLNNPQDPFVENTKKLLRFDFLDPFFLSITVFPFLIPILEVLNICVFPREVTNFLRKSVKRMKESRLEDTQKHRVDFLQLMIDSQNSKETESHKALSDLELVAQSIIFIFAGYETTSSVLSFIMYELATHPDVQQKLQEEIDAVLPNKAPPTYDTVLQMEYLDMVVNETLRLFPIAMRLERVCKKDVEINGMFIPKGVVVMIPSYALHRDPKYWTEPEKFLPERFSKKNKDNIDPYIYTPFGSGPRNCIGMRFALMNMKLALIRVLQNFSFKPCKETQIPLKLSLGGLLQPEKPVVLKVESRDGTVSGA
# Sequence of Cytochrome P450 2D6 (Homo sapiens) (P10635 whole entry, looked up): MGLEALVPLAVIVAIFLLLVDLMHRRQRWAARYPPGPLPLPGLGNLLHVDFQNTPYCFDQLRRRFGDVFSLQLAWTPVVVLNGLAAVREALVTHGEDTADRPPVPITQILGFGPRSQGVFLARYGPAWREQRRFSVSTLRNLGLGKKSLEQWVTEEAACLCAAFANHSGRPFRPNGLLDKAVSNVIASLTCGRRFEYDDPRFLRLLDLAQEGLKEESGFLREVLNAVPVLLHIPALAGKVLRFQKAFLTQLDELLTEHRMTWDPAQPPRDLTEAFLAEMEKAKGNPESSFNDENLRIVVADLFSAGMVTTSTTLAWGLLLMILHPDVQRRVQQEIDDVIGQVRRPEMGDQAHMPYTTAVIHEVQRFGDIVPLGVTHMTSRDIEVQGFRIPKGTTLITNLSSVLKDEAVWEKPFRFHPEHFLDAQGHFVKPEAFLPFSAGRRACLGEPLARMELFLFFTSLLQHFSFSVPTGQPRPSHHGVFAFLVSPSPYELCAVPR
# Sequence of Cytochrome P450 2C19 (Homo sapiens) (P33261 whole entry, looked up): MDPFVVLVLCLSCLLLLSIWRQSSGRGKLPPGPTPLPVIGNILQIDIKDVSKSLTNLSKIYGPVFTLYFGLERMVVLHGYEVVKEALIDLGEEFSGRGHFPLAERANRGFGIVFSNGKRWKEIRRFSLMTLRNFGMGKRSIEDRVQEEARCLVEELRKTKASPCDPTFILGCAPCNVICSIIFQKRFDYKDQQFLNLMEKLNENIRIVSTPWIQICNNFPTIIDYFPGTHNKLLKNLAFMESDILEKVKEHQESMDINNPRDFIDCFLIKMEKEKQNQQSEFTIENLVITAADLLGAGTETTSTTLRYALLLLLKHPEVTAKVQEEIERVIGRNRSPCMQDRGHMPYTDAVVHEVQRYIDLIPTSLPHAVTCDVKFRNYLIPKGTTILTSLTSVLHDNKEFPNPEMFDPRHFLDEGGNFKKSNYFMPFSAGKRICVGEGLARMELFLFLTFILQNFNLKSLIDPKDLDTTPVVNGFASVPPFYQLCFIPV
smiles,measurement,setting,value
CC(C)=CCC/C(C)=C/CO/N=C1/C[C@@H](O)[C@@H](O)[C@@H]2[C@@H]3C(=O)N(Cc4ccccc4)C(=O)[C@H]3CC[C@H]12,"activity change, positive = activation",[1],-49.8% [at 11.4 µM]
CN1C[C@@H]2C(c3ccccc3)C3(c4ccc(C#N)cc4)CC2(C3)[C@H]1c1ccccc1 (stereo partly drawn),Potency,[1],inactive
CC(C)CO/N=C1/C[C@@H](O)[C@@H](O)[C@@H]2[C@@H]3C(=O)N([C@@H](C)c4ccccc4)C(=O)[C@H]3CC[C@H]12,"activity change, positive = activation",[1],-46.1% [at 11.4 µM]
C=CCCCCCCCCCCCC(O)CC(O)COC(C)=O (stereo not drawn) (tested in a mixture with another compound),Potency,[2],inactive
same,outcome,[3],inactive
same,outcome,[4],inactive
O=C1[C@H]2[C@H]3[C@H](O)[C@H](O)C/C(=N/OC[C@@H](O)COCc4ccco4)[C@@H]3CC[C@@H]2C(=O)N1C1CCCCC1,"activity change, positive = activation",[1],-51.1% [at 11.4 µM]
NC(=O)c1cc[n+](CC2=C(C(=O)O)N3C(=O)C(NC(=O)C(c4ccccc4)S(=O)(=O)[O-])C3SC2)cc1 (stereo not drawn),Potency,[2],inactive
same,outcome,[4],inactive
CNC(=O)Oc1ccc2c(c1)[C@@]1(C)CCN(C)C1N2C (stereo partly drawn),Potency,[2],inactive
same,outcome,[4],inactive
COC(=O)[C@@H]1C[C@H]2CC[C@H](O)C[C@H]2N1Cc1ccc(N2CCOCC2)cc1,Potency,[1],inactive
CCC1=C2CC[C@H]3C(=O)N(CC)C(=O)[C@H]3[C@H]2[C@@]2(C)C(=NCC(=O)OC)OC(=O)N2C1=O,Potency,[1],inactive
COC(=O)NC(/C(C(=O)OC)=C(\C)NCc1ccccc1)c1ccc(Cl)cc1 (stereo not drawn),"activity change, negative = inhibition",[2],-24.6% [at 11.4 µM]
same,Potency,[5],5.01 µM (active)
CSCCC(NC=O)C(=O)NC(CC(C)C)C(=O)NC(Cc1ccccc1)C(=O)O (stereo not drawn),Potency,[2],inactive
same,outcome,[3],inactive
COc1ccc(/C=C/C(=O)c2cc(O)ccc2O)cc1,Potency,[2],inactive
same,outcome,[3],inactive
same,outcome,[4],inactive
O=C(N/N=C1/C[C@@H](O)[C@@H](O)[C@@H]2[C@H]3C(=O)N(c4ccc(F)cc4F)C(=O)[C@@H]3CC[C@H]12)OCc1ccccc1,"activity change, positive = activation",[1],-37% [at 11.4 µM]
O=C1[C@H]2[C@H]3[C@H](O)[C@H](O)C/C(=N/OC[C@@H](O)COCc4ccco4)[C@H]3CC[C@@H]2C(=O)N1c1cccc(Oc2ccccc2)c1,"activity change, positive = activation",[1],-40.2% [at 11.4 µM]
CO[C@@H]1/C=C\CC(=O)N[C@@H](C)C(=O)OC[C@@H](OC)[C@H](C)CCCC(=O)OC[C@H]1C,"activity change, positive = activation",[1],-57.1% [at 11.4 µM]
CCC1=C(OC(=O)N(CC)CC)N2C(=O)OC(=NCCOC)[C@]2(C)[C@H]2C1=CC[C@H]1C(=O)NC(=O)[C@H]12,Potency,[1],inactive
COc1ccc(O[C@H]2C=C[C@@H](c3ccccc3)O[C@H]2COC(=O)CC/C(C)=N\O[C@@H](C)CN2CCCc3nc(C)c(C)cc32)cc1,Potency,[2],3.16 µM (active)
same,Potency,[6],3.16 µM (active)
same,Potency,[5],3.16 µM (active)
CC(C)=CCC/C(C)=C/CO/N=C1/C[C@@H](O)[C@@H](O)[C@@H]2[C@H]3C(=O)N(c4ccc(F)cc4F)C(=O)[C@@H]3CC[C@@H]12,"activity change, positive = activation",[1],-30.2% [at 11.4 µM]
CCOC(=O)OCC1OC(c2ccc(C(C)=O)cc2)C=CC1Oc1ccc(-c2ccccc2)cc1 (stereo not drawn),"activity change, negative = inhibition",[2],-27.8% [at 11.4 µM]
same,Potency,[6],inactive
same,Potency,[5],inactive
CC(=O)OCC1OC(C#Cc2ccc(C(C)(C)C)cc2)C=CC1OC(C)=O (stereo not drawn),"activity change, negative = inhibition",[2],-26.6% [at 11.4 µM]
same,Potency,[6],inactive
same,Potency,[5],inactive
CC(C)=NO[C@@H](C)c1cc(-c2c(C)cc(C)cc2C)no1,"activity change, positive = activation",[1],-45% [at 11.4 µM]
COC(=O)C/C=C\[C@@H](C)[C@@H](CO)NS(=O)(=O)c1ccc(C)cc1,"activity change, positive = activation",[1],-37.6% [at 11.4 µM]
COC(=O)[C@@H]1CC[C@H](C)[C@@H](c2ccc(C)cc2)N1C(=O)c1ccc(/C=N\O[C@@H](C)CN2CCCCc3nc(C)c(C)cc32)cc1,"activity change, positive = activation",[1],-36.1% [at 11.4 µM]
COc1cc2c(Cc3c4c5c(cc(OC)c(OC)c5c5c(OC)c(OC)ccc35)CCN4C)c3c4c(cc(OC)c(OC)c4c2cc1OC)CCN3C,Potency,[1],inactive
C[C@]12CCC3c4ccc(O)cc4CCC3C1CCC2OC(=O)CCC1CCCC1 (stereo partly drawn),Potency,[2],inactive
same,outcome,[3],inactive
CCc1cc2c(nc1CC)CCN(CC/C(C)=N/OC[C@H]1O[C@H](c3ccccc3)C=C[C@@H]1Oc1ccc(OC)cc1)C2,"activity change, positive = activation",[1],-51.8% [at 11.4 µM]
COc1ccc(COC(=O)N/N=C2/C[C@@H](O)[C@@H](O)[C@@H]3[C@@H]4C(=O)N([C@@H](C)c5ccccc5)C(=O)[C@H]4CC[C@@H]23)cc1,"activity change, positive = activation",[1],-39.8% [at 11.4 µM]
COC(=O)[C@@H]1C[C@@H]2CC[C@@H](O)C[C@@H]2N1Cc1ccc(C)s1,Potency,[1],inactive
CO[C@@H]1COC(=O)CC=C[C@@H](C)[C@@H]2C=C[C@H](O)[C@@H](COC(=O)C/C=C\[C@H]1C)O2,"activity change, positive = activation",[1],-43.1% [at 11.4 µM]
CCOC(=O)OCC1OC(C#Cc2ccc(C(C)(C)C)cc2)C=CC1OC(=O)OCC (stereo not drawn),"activity change, negative = inhibition",[2],-12.4% [at 11.4 µM]
same,Potency,[6],inactive
same,Potency,[5],inactive
C#CCCCO/N=C1/C[C@@H](O)[C@@H](O)[C@@H]2[C@@H]3C(=O)N(C[C@@H]4CCCO4)C(=O)[C@H]3CC[C@H]12,"activity change, positive = activation",[1],-43.2% [at 11.4 µM]
COC(=O)c1ccc(C23CC4(C2)[C@H](CN(C)[C@@H]4c2ccccc2)C3c2ccccc2)cc1 (stereo partly drawn),Potency,[1],inactive
COC(=O)c1cccc(C23CC4(C2)[C@H](CN(Cc2ccc(-c5ccccc5)cc2)[C@@H]4c2ccccc2)C3c2ccc(C(F)(F)F)cc2)c1 (stereo partly drawn),Potency,[1],inactive
CC(C)=CCC/C(C)=C/CO/N=C1/C[C@@H](O)[C@@H](O)[C@@H]2[C@@H]3C(=O)N(C[C@@H]4CCCO4)C(=O)[C@H]3CC[C@H]12,"activity change, positive = activation",[1],-35.7% [at 11.4 µM]
CO[C@@H]1COC(=O)C/C=C\[C@H](C)COC(=O)[C@H](Cc2ccccc2)NC(=O)C/C=C\[C@H]1C,"activity change, positive = activation",[1],-56.6% [at 11.4 µM]
CC(=O)c1ccc(OC2C=CC(c3ccc(Cl)cc3)OC2CO)cc1 (stereo not drawn),"activity change, negative = inhibition",[2],-21.5% [at 11.4 µM]
same,Potency,[6],inactive
same,Potency,[5],5.01 µM (active)
C/C(CCN1CCc2nc(-c3ccccc3)c(-c3ccccc3)cc2C1)=N\OC[C@@H](O)[C@@H]1O[C@@H]2OC(C)(C)O[C@@H]2[C@H]1O,"activity change, positive = activation",[1],-41.3% [at 11.4 µM]
CCOC(=O)N/N=C1/C[C@@H](O)[C@@H](O)[C@@H]2[C@@H]3C(=O)N(Cc4ccc5c(c4)OCO5)C(=O)[C@H]3CC[C@H]12,"activity change, positive = activation",[1],-58.6% [at 11.4 µM]
c1ccc(-c2ccc(CN3C[C@@H]4C(c5ccccc5)C5(c6cccnc6)CC4(C5)[C@H]3c3ccccc3)cc2)cc1 (stereo partly drawn),Potency,[1],inactive
CC(=O)O[C@H]1C2=CO[C@H](C)[C@H]3[C@H]4C5=C([C@H](O)[C@H]6O[C@@H]6C5=O)[C@H](O[C@H]4C)[C@@]23C(=O)[C@H]2O[C@@H]21,"activity change, positive = activation",[1],-42.7% [at 11.4 µM]
C[C@@H]1/C=C\CC(=O)OC[C@H]2O[C@@H](C=C[C@@H]2O)[C@H](C)/C=C\CC(=O)OC1,"activity change, positive = activation",[1],-35.6% [at 11.4 µM]
same,Potency,[6],inactive
CCC1=C2CC[C@H]3C(=O)N(c4ccccc4)C(=O)[C@H]3[C@H]2[C@@]2(C)C(=O)N(CC(=O)OC)C(=O)N2C1=O,Potency,[1],inactive
COC(=O)CN=C1OC(=O)N2C(=O)C3=C4C(C[C@H]5C(=O)N(c6ccccc6)C(=O)[C@H]5[C@H]4[C@@]12Cc1ccccc1)[C@H]1C(=O)N(c2ccccc2)C(=O)[C@H]1[C@H]3C (stereo partly drawn),Potency,[1],inactive
COC(=O)c1cccc(C#CC(NP(=O)(c2ccccc2)c2ccccc2)c2ccccc2)c1 (stereo not drawn),Potency,[1],inactive
CCC1=C2CC[C@H]3C(=O)N(CC(=O)OC)C(=O)[C@H]3[C@H]2[C@@]2(C)C(=O)N(CC3CC3)C(=O)N2C1=O,Potency,[1],inactive
CO[C@@H]1COC(=O)[C@@H](CCSC)NC(=O)C/C=C\[C@@H](C)COC(=O)CCC[C@H]1C,"activity change, positive = activation",[1],-30.5% [at 11.4 µM]
Cc1c(O)c(O)cc2c1oc1c3ccccc3oc(=O)c21,Potency,[1],inactive
CC(=O)OC[C@@H]1O[C@H](C/C=N\O[C@@H](C)CN2CCCc3nc(C)c(C)cc32)C=C[C@@H]1OC(C)=O,"activity change, positive = activation",[1],-35.5% [at 11.4 µM]
same,Potency,[6],3.16 µM (active)
CC(=O)OC[C@H]1O[C@@H](O/N=C(\C)CCN2CCCCc3nc(C)c(C)cc32)[C@H](OC(C)=O)[C@@H](OC(C)=O)[C@H]1OC(C)=O,"activity change, positive = activation",[1],-53.9% [at 11.4 µM]
same,Potency,[6],3.98 µM (active)
C/C(CCN1CCCc2nc(C)c(C)cc21)=N\O[C@@H](C)c1cc(-c2c(C)cc(C)cc2C)no1,"activity change, positive = activation",[1],-56.9% [at 11.4 µM]
CC[C@@H](c1ccccc1)n1c(=O)n2n(c1=O)[C@H]1[C@H](O)[C@H]3O[C@@H]3/C(=N/OCc3ccccc3)[C@@H]1CC2,"activity change, positive = activation",[1],-33.4% [at 11.4 µM]
COC(=O)N1C2(C=CC1(C)C(=O)NCc1ccc(N(C)C)cc1)CCCCC2 (stereo not drawn),Potency,[1],inactive
COC(=O)[C@@H]1CC[C@H](C)[C@@H](c2ccc(C)cc2)N1C(=O)c1ccc(/C=N\O[C@@H](C)c2cn([C@H]3COC[C@H]3O)nn2)cc1,"activity change, positive = activation",[1],-43.4% [at 11.4 µM]
FC(F)(F)c1ccc(CN2C[C@@H]3C(c4ccc(Cl)nc4)C4(c5ccccc5)CC3(C4)[C@H]2c2ccccc2)cc1 (stereo partly drawn),Potency,[1],inactive
CC(=O)OC[C@H]1O[C@@H](O/N=C(\C)CCN2CCc3nc(-c4ccccc4)c(-c4ccccc4)cc3C2)[C@H](OC(C)=O)[C@@H](OC(C)=O)[C@H]1OC(C)=O,"activity change, positive = activation",[1],-41.6% [at 11.4 µM]
same,Potency,[6],3.16 µM (active)
